PubChem BioAssay (NCI)
This is part of a sample that, as a whole, favours compounds with a hit. Of some 79,000 tested, about 15% had one in any assay. The source made the active and inactive calls. Cut-off read from the data, not from the text of the source: active = growth inhibition above about 70%; inactive = the rest.

Assays:
[1] = NCI Yeast Anticancer Drug Screen. Data for the mec2-1 strain (AID 157); details: S. cerevisiae mec2-1 strain, hits give high values
Summary of the method: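 Strain: mec2-1 (DNA repair/cell cycle alteration). Compound exposure, then growth measured; inhibition expressed relative to vehicle.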

[2] = NCI Yeast Anticancer Drug Screen. Data for the rad14 strain (AID 159);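 note: 0% = growth of vehicle-treated control cultures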; details: S. cerevisiae rad14 strain growth inhibition, hits give high values
Summary of the method: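 Vehicle-treated cultures served as the baseline for growth inhibition of a DNA repair-mutant yeast strain exposed to each compound.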

[3] = NCI Yeast Anticancer Drug Screen. Data for the sgs1 mgt1 strain (AID 161);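 note: 0% = growth of cultures given vehicle only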; details: S. cerevisiae sgs1 mgt1 strain, hits give high values
Summary of the method: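 Genetically altered yeast, compound exposure, growth inhibition relative to vehicle.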

[4] = NCI Yeast Anticancer Drug Screen. Data for the CLN2oe strain (AID 163);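 note: 0% = growth of vehicle-only control cultures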; details: S. cerevisiae CLN2oe strain, hits give high values
Summary of the method: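 Growth of a genetically modified yeast strain is measured after compound exposure and compared with cultures given vehicle alone.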

[5] = NCI Yeast Anticancer Drug Screen. Data for the cln2 rad14 strain (AID 165);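 note: 0% = growth equal to vehicle treated cultures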; details: S. cerevisiae cln2 rad14 strain, hits give high values
Summary of the method: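 Compounds are applied to the cln2 rad14 yeast strain, and growth is then compared with that of vehicle-treated cultures to give inhibition.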

[6] = NCI Yeast Anticancer Drug Screen. Data for the bub3 strain (AID 167); details: S. cerevisiae bub3 mutant strain, hits give high values
Summary of the method: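 Inhibition values come from growth of compound-treated mutant yeast normalised to vehicle-treated controls.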

[7] = NCI Yeast Anticancer Drug Screen. Data for the wt2 strain (AID 169);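 note: 0% = growth of vehicle-treated yeast cultures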; details: S. cerevisiae wt2 strain growth inhibition, hits give high values
Summary of the method: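 This strain belongs to a panel of yeast strains with defined genetic alterations in DNA damage repair or cell cycle control. Compounds are applied, and growth inhibition is measured against vehicle-treated cultures.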

[8] = NCI Yeast Anticancer Drug Screen. Data for the mlh1 strain (AID 171);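 note: 0% = growth of vehicle-treated control cultures of the same strain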; details: S. cerevisiae mlh1 strain growth inhibition, hits give high values
Summary of the method: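 Growth of the mutant yeast strain after compound exposure, expressed as inhibition relative to vehicle-only controls.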

[9] = NCI Yeast Anticancer Drug Screen. Data for the mlh1 rad18 strain (AID 175); details: S. cerevisiae mlh1 rad18 strain growth inhibition, hits give high values
Summary of the method: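 Read-out is yeast growth inhibition, calculated against vehicle-only controls. The compound was applied to a strain engineered with DNA damage repair alterations.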

[10] = NCI Yeast Anticancer Drug Screen. Data for the rad18 strain (AID 177); details: S. cerevisiae rad18 mutant growth inhibition, hits give high values
Summary of the method: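 Growth of the mutant yeast strain after compound exposure, normalised to vehicle-only cultures.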

[11] = NCI Yeast Anticancer Drug Screen. Data for the rad52 strain (AID 147);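 note: 0% = growth of vehicle-treated control cultures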; details: S. cerevisiae rad52 mutant growth inhibition, hits give high values
Summary of the method: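 Compounds are applied to a genetically defined yeast strain lacking normal DNA damage repair, and inhibition of growth is expressed relative to cultures given vehicle only.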

[12] = NCI Yeast Anticancer Drug Screen. Data for the wt1 strain (AID 149);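 note: 0% = growth of vehicle-treated wt1 cultures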; details: S. cerevisiae wt1 strain (SPY 50644) growth inhibition, hits give high values
Summary of the method: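 Vehicle-normalised growth inhibition; strain wt1; compound exposure.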

[13] = NCI Yeast Anticancer Drug Screen. Data for the rad50EPP+ strain (AID 151);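 note: 0% = growth of vehicle-treated control cultures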; details: S. cerevisiae rad50 mutant strain, hits give high values
Summary of the method: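 Compounds were applied to the rad50EPP+ yeast strain, which bears a defined DNA repair alteration, and growth inhibition was determined relative to vehicle-treated cultures.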

[14] = NCI Yeast Anticancer Drug Screen. Data for the mgt1 strain (AID 153); details: S. cerevisiae mgt1 mutant growth inhibition, hits give high values
Summary of the method: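 Strain: mgt1 yeast, one of a set carrying defined DNA damage repair or cell cycle control alterations. Compound-treated growth compared with vehicle.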

[15] = NCI Yeast Anticancer Drug Screen. Data for the rad50 strain (AID 155);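 note: 0% = growth of vehicle-only cultures of the same strain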; details: S. cerevisiae rad50 strain growth inhibition, hits give high values
Summary of the method: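 A DNA repair-deficient yeast mutant serves as the test organism; compound-induced growth inhibition is calculated against vehicle-treated cells.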

[16] = NCI Yeast Anticancer Drug Screen. Data for the sgs1 strain (AID 173);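 note: 0% = growth of vehicle-only control cultures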; details: S. cerevisiae sgs1 mutant, hits give high values
Summary of the method: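 Growth of a yeast strain bearing a defined genetic alteration is measured after compound treatment. Inhibition is expressed relative to vehicle-only controls.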

[17] = at 5.0 µM (retest, dose inferred, filed as 0.5)
[18] = at 50.0 µM (retest, dose inferred, filed as 5.0)

Measured: growth inhibition

O=S(=O)(c1ccccc1)N1CN2CN(C1)CN(S(=O)(=O)c1ccccc1)C2
active: [1]; [18] 79%
inactive: [1]; [17] 26% | [1]; at 11.0 µM -19% | [1]; at 33.0 µM 0% | [1]; at 50.0 µM -28% | [1]; at 100.0 µM -10% | [2]; at 1.2 µM -16% | [2]; at 3.7 µM -16% | [2]; at 11.0 µM -30% | [2]; at 33.0 µM -24% | [2]; at 100.0 µM -26% | [3]; [17] -11% | [3]; [18] 4% | [3]; at 50.0 µM -5.55% | [4]; at 1.2 µM 1% | [4]; at 3.7 µM -4% | [4]; at 11.0 µM -6% | [4]; at 33.0 µM 13% | [4]; at 100.0 µM -7% | [5]; [17] 44% | [5]; [18] 52% | [5]; at 50.0 µM -16.4% | [6]; at 1.2 µM -13% | [6]; at 3.7 µM -16% | [6]; [17] 25% | [6]; at 11.0 µM -25% | [6]; at 33.0 µM 3% | [6]; [18] 31% | [6]; at 50.0 µM -29.2% | [6]; at 100.0 µM -21% | [7]; at 1.2 µM -9% | [7]; at 3.7 µM 9% | [7]; at 11.0 µM -14% | [7]; at 33.0 µM -5% | [7]; at 100.0 µM 5% | [8]; at 1.2 µM -16% | [8]; at 3.7 µM -18% | [8]; at 11.0 µM -23% | [8]; at 33.0 µM -18% | [8]; at 100.0 µM -21% | [9]; [17] 40% | [9]; [18] 30% | [9]; at 50.0 µM -3.75% | [10]; at 1.2 µM -18% | [10]; at 3.7 µM -14% | [10]; at 11.0 µM -19% | [10]; at 33.0 µM -27% | [10]; at 100.0 µM -36%

Cc1ccc(NC(Nc2ccc(C)cc2C)=C(C(Cl)=C(Cl)Cl)[N+](=O)[O-])c(C)c1
active: [11]; at 11.0 µM 78% | [11]; at 33.0 µM 99% | [11]; at 100.0 µM 94% | [12]; at 33.0 µM 99% | [12]; at 100.0 µM 96% | [13]; at 100.0 µM 71% | [14]; at 33.0 µM 99% | [14]; at 100.0 µM 95% | [15]; [17] 90% | [15]; at 11.0 µM 72% | [15]; at 33.0 µM 99% | [15]; [18] 98% | [15]; at 50.0 µM 98% | [15]; at 100.0 µM 92% | [1]; [17] 74% | [1]; at 33.0 µM 99% | [1]; [18] 98% | [1]; at 50.0 µM 98.8% | [1]; at 100.0 µM 94% | [2]; at 33.0 µM 99% | [2]; at 100.0 µM 94% | [3]; [17] 94% | [3]; [18] 99% | [3]; at 50.0 µM 98.9% | [4]; at 33.0 µM 99% | [4]; at 100.0 µM 94% | [5]; [18] 98% | [5]; at 50.0 µM 98.7% | [6]; at 33.0 µM 99% | [6]; [18] 98% | [6]; at 50.0 µM 98.3% | [6]; at 100.0 µM 91% | [7]; at 33.0 µM 99% | [7]; at 100.0 µM 94% | [8]; at 33.0 µM 99% | [8]; at 100.0 µM 94% | [9]; [17] 96% | [9]; [18] 98% | [9]; at 50.0 µM 98.3% | [10]; at 11.0 µM 72% | [10]; at 33.0 µM 99% | [10]; at 100.0 µM 92%
inactive: [11]; at 1.2 µM 4% | [11]; at 3.7 µM 10% | [12]; at 1.2 µM 2% | [12]; at 3.7 µM 3% | [12]; at 11.0 µM 34% | [13]; at 1.2 µM 8% | [13]; at 3.7 µM 10% | [13]; at 11.0 µM 19% | [13]; at 33.0 µM 38% | [14]; at 1.2 µM 0% | [14]; at 3.7 µM 4% | [14]; at 11.0 µM 21% | [15]; at 1.2 µM 1% | [15]; at 3.7 µM 4% | [1]; at 1.2 µM 0% | [1]; at 3.7 µM 5% | [1]; at 11.0 µM 49% | [2]; at 1.2 µM 2% | [2]; at 3.7 µM 2% | [2]; at 11.0 µM 25% | [4]; at 1.2 µM -3% | [4]; at 3.7 µM -1% | [4]; at 11.0 µM 48% | [5]; [17] 27% | [6]; at 1.2 µM -2% | [6]; at 3.7 µM -4% | [6]; [17] 67% | [6]; at 11.0 µM 30% | [7]; at 1.2 µM 2% | [7]; at 3.7 µM 4% | [7]; at 11.0 µM 47% | [8]; at 1.2 µM 1% | [8]; at 3.7 µM 5% | [8]; at 11.0 µM 35% | [10]; at 1.2 µM 2% | [10]; at 3.7 µM 7%

N#CCCC1C(C#N)C2(Cl)CC1(Cl)C(Cl)=C2Cl (stereo unspecified)
active: [11]; at 33.0 µM 81% | [11]; at 100.0 µM 98% | [12]; at 100.0 µM 98% | [13]; at 100.0 µM 84% | [14]; at 100.0 µM 98% | [15]; at 33.0 µM 84% | [15]; [18] 89% | [15]; at 50.0 µM 89.9% | [15]; at 100.0 µM 97% | [1]; [18] 82% | [1]; at 50.0 µM 92% | [1]; at 100.0 µM 98% | [2]; at 33.0 µM 77% | [2]; at 100.0 µM 98% | [3]; at 50.0 µM 91.5% | [4]; at 100.0 µM 96% | [5]; [18] 75% | [5]; at 50.0 µM 87.8% | [7]; at 100.0 µM 98% | [8]; at 100.0 µM 97% | [16]; at 100.0 µM 99% | [9]; [18] 85% | [9]; at 50.0 µM 86.8% | [10]; at 33.0 µM 83% | [10]; at 100.0 µM 98%
inactive: [11]; at 1.2 µM -15% | [11]; at 3.7 µM -6% | [11]; at 11.0 µM -2% | [12]; at 1.2 µM -1% | [12]; at 3.7 µM 8% | [12]; at 11.0 µM 1% | [12]; at 33.0 µM 61% | [13]; at 1.2 µM -4% | [13]; at 3.7 µM -20% | [13]; at 11.0 µM -22% | [13]; at 33.0 µM 4% | [14]; at 1.2 µM -38% | [14]; at 3.7 µM -46% | [14]; at 11.0 µM -38% | [14]; at 33.0 µM 6% | [15]; at 1.2 µM -10% | [15]; at 3.7 µM 7% | [15]; [17] -23% | [15]; at 11.0 µM 1% | [1]; at 1.2 µM -29% | [1]; at 3.7 µM -8% | [1]; [17] -16% | [1]; at 11.0 µM -7% | [1]; at 33.0 µM 45% | [2]; at 1.2 µM -44% | [2]; at 3.7 µM -36% | [2]; at 11.0 µM -20% | [3]; [17] -18% | [3]; [18] 4% | [4]; at 1.2 µM -28% | [4]; at 3.7 µM -9% | [4]; at 11.0 µM -6% | [4]; at 33.0 µM 38% | [5]; [17] 17% | [7]; at 1.2 µM 5% | [7]; at 3.7 µM 5% | [7]; at 11.0 µM 0% | [7]; at 33.0 µM 31% | [8]; at 1.2 µM -42% | [8]; at 3.7 µM -37% | [8]; at 11.0 µM -22% | [8]; at 33.0 µM 16% | [16]; at 1.2 µM 22% | [16]; at 3.7 µM 18% | [16]; at 11.0 µM 20% | [16]; at 33.0 µM 64% | [9]; [17] -3% | [10]; at 1.2 µM -4% | [10]; at 3.7 µM -9% | [10]; at 11.0 µM 1%
